# FECH block: inhibitors of human ferrochelatase, primary screen, biochemical, purified FECH, Ni-mesoporphyrin absorbance; 20,000 compounds, 3.3% hits; Ferrochelatase, mitochondrial (Homo sapiens), P22830; Ni-mesoporphyrin absorbance 550 nm; calls only at 10 µM (by protocol);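 active means enzyme reaction rate more than 3 SD below the solvent-only control wells on the same plate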;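 further: lower slope than DMSO wells means FECH inhibition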
# Target sequence (P22830 whole entry, looked up): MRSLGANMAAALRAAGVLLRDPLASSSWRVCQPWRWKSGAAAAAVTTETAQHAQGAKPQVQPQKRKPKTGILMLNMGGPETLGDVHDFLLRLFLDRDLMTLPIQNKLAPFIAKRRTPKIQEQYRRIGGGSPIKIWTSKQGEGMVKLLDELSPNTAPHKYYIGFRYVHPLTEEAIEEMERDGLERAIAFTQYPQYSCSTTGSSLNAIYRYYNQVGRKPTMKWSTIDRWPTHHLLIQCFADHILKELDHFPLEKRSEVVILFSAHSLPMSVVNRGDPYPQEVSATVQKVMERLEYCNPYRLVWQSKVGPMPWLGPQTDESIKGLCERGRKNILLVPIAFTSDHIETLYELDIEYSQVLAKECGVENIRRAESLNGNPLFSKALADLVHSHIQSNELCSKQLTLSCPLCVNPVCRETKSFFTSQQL
# * marks the source's active call; other numbers are inactive results; i = inactive; + = active, no number. The entries come from a sample that favours hits as a whole.
SMILES,FECH block
Cc1ccc(C)c(NS(=O)(=O)c2ccc(N)c(S(N)(=O)=O)c2)c1,+
COc1cccc(Nc2nc(N(C)C)nc3c2cnn3-c2ccccc2)c1,i
CCOc1ccc(NC(=O)CN2CCCN(Cc3ccc(F)cc3)S2(=O)=O)cc1,+
CN1CCNC(=O)C12CCN(C(=O)c1ccc(-c3ncn[nH]3)cc1)CC2,i
Cc1cc(NC(=O)COc2ccc(C(C)C)cc2)n(-c2ncnc3c2cnn3-c2cccc(C)c2C)n1,+
COc1ccc(CNc2nc3nc(CNc4ccccc4OC)cc(=O)n3[nH]2)cc1,+
CC(C)C(=O)Nc1nc2n(n1)C(c1c(F)cccc1Cl)C=C(c1ccccc1)N2 (stereo not drawn),+
O=C(NCc1ccccc1)c1nc[nH]c1C(=O)N1CCCCCC1,i
CC1CCCCN1S(=O)(=O)c1cc2c(cc1Cl)NC(=O)CO2 (stereo not drawn),i
O=C([C@@H]1CCCO1)N1CC(c2ccccn2)C1,i
O=C(C1CCN(c2ccc(-c3ccccc3)nn2)CC1)N1CCCC1,i
COC(C)c1cccc(-c2ncccc2Cl)c1 (stereo not drawn),i
Cn1c(CCc2cccc(NC(=O)C3CCN(S(=O)(=O)N4CCCC4)CC3)c2)nc2ccccc21,+
CCC(CO)N(Cc1ccsc1)Cc1cccc2c1OCO2 (stereo not drawn),i
C=CCNS(=O)(=O)c1ccc(N2C(=O)CCS2(=O)=O)cc1,i
COCC1(Cn2cnc(-c3ccccc3)c2-c2cccc3cnccc23)CC1,+
Cc1ccc(CN2CCCN(CC(=O)Nc3cccc(Cl)c3)S2(=O)=O)cc1,i
Cc1ccc(NC(=O)CN2CCN(Cc3ccc(F)cc3)S2(=O)=O)c(C)c1,i
Cn1c(=O)c(C(=O)N2CCN(c3ncccn3)CC2)nc2ccccc21,i
Clc1nc(-c2ccccc2CN2CCOCC2)ns1,i
CC(C)Cc1ccc(S(=O)(=O)NCc2nc3cccnc3n2Cc2ccccc2)cc1,i
O=C(NC1CC1)C1CNCCN1C(=O)c1cccc(Oc2ccccc2)c1 (stereo not drawn),i
O=C(c1ccccc1)N1CCC(NCc2cnn(Cc3ccccc3)c2)CC1,i
CCOc1ccc(N(Cc2nc3nc(C)cc(C)n3n2)C(=O)COc2ccccc2)cc1,i
CNC(=O)c1ccc(Cn2c(=O)c3cc(OC)c(OC)cc3n(CC(=O)NCCC(C)C)c2=O)cc1,+
SMILES,FECH block
COc1cccc(Nc2nc(NCC3CCCO3)nc3c2cnn3-c2ccccc2)c1 (stereo not drawn),i
O=C(CN1CCN(Cc2ccc(F)cc2Cl)S1(=O)=O)NCc1ccccc1Cl,+
COc1ccc(CC(=O)Nc2ccc(Nc3nc(C)cc(Nc4ccc(C)cc4)n3)cc2)cc1,i
CCc1ccccc1NC(=O)C(=O)N1CCN(C)C2(CCN(C)CC2)C1,i
COc1ccccc1CNC(=O)c1[nH]cnc1C(=O)NCCc1c[nH]c2ccccc12,i
CCc1nc2nc(C)c(NC(=O)Nc3cccc(C)c3)c(=O)n2[nH]1,i
Cc1ccc(C2=CC(c3ccccc3Cl)n3nc(NS(=O)(=O)c4ccccc4)nc3N2)cc1 (stereo not drawn),+
COc1ccc(OC)c(Nc2nc(NCc3ccccc3OC)nc3c2cnn3-c2ccccc2)c1,i
c1ccc(CCCOc2ccccc2-n2cnnc2)cc1,i
CCCNc1ccc(C)cc1C(=O)N1CCCC(C(=O)OCC)C1 (stereo not drawn),i
COC(=O)c1cc(S(=O)(=O)N2CCCC2C(=O)Nc2cccc(Cl)c2)cn1C (stereo not drawn),i
O=C(c1csc(S(=O)(=O)NC2CC2)c1)N1CCCC1,i
OCCOCCN1CCCC1c1ccc(F)cc1 (stereo not drawn),i
CCc1nc(OCC(=O)NCc2ccc(C)cc2)c2c(-c3ccc(F)cc3)noc2n1,i
CN1CCC2(CC1)CN(C(=O)CNC(N)=O)CCCN2C,i
CCN1C(=O)C2(c3ccccc31)C(C(=O)Nc1cc(C)cc(C)c1)CC1CSCN12 (stereo not drawn),i
CCCn1nnc2cc(C(=O)Nc3ccc(S(N)(=O)=O)cc3)ccc21,i
Cc1cccc(Nc2nc(NCc3ccc(F)cc3)nc3c2cnn3-c2ccccc2)c1,i
COc1ccccc1CNC(=O)c1nc[nH]c1C(=O)N1CCc2ccccc2C1,i
COc1ccc(Nc2nc(N3CCOCC3)nc3c2cnn3-c2ccccc2)cc1,i
CCCc1ccc(S(=O)(=O)NCCn2c(-c3ccc(C)cc3)nc3cccnc32)cc1,i
CCCc1cc(=O)n2[nH]c(CNc3ccc(Br)cc3)nc2n1,+
O=C(Cn1c(=O)n(CC2CCC(C(=O)N3CCCCC3)CC2)c(=O)c2sccc21)N1CCCC1 (stereo not drawn),i
COc1ccc(OC)c(CNC(=O)Cn2c(=O)c3cnc(-c4ccccc4)nc3n(C)c2=O)c1,i
Cn1nc(C(=O)NCc2ccccc2)c2c1CCN(C(=O)c1ccccc1)C2,i
SMILES,FECH block
Cc1ccccc1N1CCN(Cc2ccc(C#CCO)s2)C(C)C1 (stereo not drawn),i
O=C(C1CCCN(c2ncnc3c2nc2n3CCCCC2)C1)N1CCN(Cc2ccc3c(c2)OCO3)CC1 (stereo not drawn),i
CCCc1c(C)nc2ncnn2c1Sc1ccc(NC(=O)CC)cc1,i
Cc1cc(C)n2nc(CN(C(=O)CC(C)C)c3ccccc3)nc2n1,i
CCC(=O)Nc1ccc(S(=O)(=O)N2CCC(n3c(C(F)(F)F)nc4cccnc43)CC2)cc1,i
O=C(CN1CCCN(Cc2ccc(Cl)cc2)S1(=O)=O)Nc1ccc(F)c(Cl)c1,i
CC(C)CNS(=O)(=O)c1ccc(N2C(=O)CCS2(=O)=O)cc1,i
O=S(=O)(NCCn1c(-c2ccccc2)nc2cccnc21)c1ccc(Cl)cc1,i
CCCn1ccnc1-c1c(-c2ccccc2)ncn1CCS(C)(=O)=O,i
CC(=O)NCCc1cn(-c2ccc3c(c2)CCCN3C(C)=O)cn1,i
CCOc1ccc(S(=O)(=O)NCCn2c(-c3ccc(C)cc3)nc3cccnc32)cc1,+
CC(=O)N1CCc2nc(C)nc(N3CCOC(C)(C)C3)c2CC1,i
O=C(O)c1[nH]ncc1CN1CCN(c2nsc3ccccc23)CC1,i
CC1CCCN(C(=O)CN2CCCN(Cc3cccc(Cl)c3)S2(=O)=O)C1 (stereo not drawn),i
CCOC(=O)c1ccc(NC(=O)Cc2csc(NC(=O)Nc3cccc(Cl)c3)n2)cc1,i
CCc1nc2nc(C)[nH]n2c(=O)c1NC(=O)Nc1ccc(C)c(Cl)c1,i
CCN1C(SCC(=O)Nc2cc(Cl)ccc2C)=NS(=O)(=O)c2ccccc21,i
COc1ccc(-c2ccc(=O)[nH]n2)cc1S(=O)(=O)Nc1ccc(C)cc1C,i
C=C(C)COc1ccccc1C(=O)N1CCCN(c2ncccn2)CC1,i
